# Measured values: the supplement of paper PMC10849652
# About 7,900 targets were measured; listed, in parts, are those with a hit and a random draw of the rest. About 0.6% of all pairs of compound and target were hits. A number with no mark means an inactive call.
# Assays:
# Assay in all cases: log2 fold change, soluble protein after heating vs DMSO (PISA); higher = thermal stabilisation; K562 cells, 10 uM, 30 min; active = over 0.2 and 3.5 SD of the protein, either way, in both replicates (recomputed)
# erlotinib = compound: C#Cc1cccc(Nc2ncnc3cc(OCCOC)c(OCCOC)cc23)c1 [erlotinib]
# In short: (§1)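 K562 cells at 2×10^6 cells/mL were exposed to 10 μM compound for 30 min, then aliquots were heated for 3 min across 48°C-58°C, pooled, and extracted in PBS containing 0.5% NP-40 at 4°C. The supernatant after 21,000xg for 90 min was taken as soluble protein and measured by TMTpro 16plex LC-MS/MS with channel sums equalised. Thermal stability is reported relative to control samples, with values from duplicates. Fold changes are given on a log2 scale.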
# [1] = compound: C/C(=N\NC(=O)C1=CC(=CC=C1)S(=O)(=O)N2CCOCC2)/C3=C(C=CC(=C3)Cl)O
# In short: as §1
# [2] = compound: C1=CC(=C(C=C1Cl)C2=NC3=NC=CN=C3C(=N2)NC4=CC=NC=C4)F
# In short: as §1
# [3] = compound: C1=CC(=CC=C1C2=NC3=C(N2)C=C(C=C3)C(=O)N)OC4=CC=C(C=C4)Cl
# In short: as §1
# [4] = compound: C1=CC2=C(C=CC(=C2)/C=C\3/C(=O)NC(=NCC4=CC=CS4)S3)N=C1
# In short: as §1
# [5] = compound: C1=CC2=NC=CN=C2C=C1/C=C/3\C(=O)NC(=O)S3
# In short: as §1
# [6] = compound: C1=CC=C(C=C1)C2=NC(=C(N2)C3=CC=NC=C3)C4=CC(=C(C=C4)Cl)O
# In short: as §1
# [7] = compound: C1=CC=C2C(=C1)C3=NNC4=CC=CC(=C43)C2=O
# In short: as §1
# [8] = compound: C1CCN(C1)C(=O)NC2=CC=CC(=C2)NC3=NC=C(C(=N3)NCCC4=CN=CN4)Br
# In short: as §1
# [9] = compound: C1CN(CCC1(CC2=CC=C(C=C2)Cl)N)C3=NC=NC4=C3C=CN4
# In short: as §1
# IRAK-1-4 Inhibitor I = compound: C1COCCN1CCN2C3=CC=CC=C3N=C2NC(=O)C4=CC(=CC=C4)[N+](=O)[O-] [IRAK-1-4 Inhibitor I]
# In short: as §1
# ibrutinib = compound: C=CC(=O)N1CCC[C@@H](n2nc(-c3ccc(Oc4ccccc4)cc3)c3c(N)ncnc32)C1 [ibrutinib]
# In short: as §1
# [10] = compound: CC(=O)c1cnc2ccc(-c3cc(Cl)c(O)c(Cl)c3)nc2c1N[C@H]1CC[C@H](CN(C)C)CC1
# In short: as §1
# ralimetinib = compound: CC(C)(C)Cn1c(N)nc2ccc(-c3[nH]c(C(C)(C)C)nc3-c3ccc(F)cc3)nc21 [ralimetinib]
# In short: as §1
# [11] = compound: CC(C)(O)CC(=O)NCCn1ccc2ncnc(Nc3ccc(Oc4cccc(C(F)(F)F)c4)c(Cl)c3)c21
# In short: as §1
# [12] = compound: CC(C)C1=C2N=C(C=C(N2N=C1)NCC3=CC=CC=C3)NCCCCCCN
# In short: as §1
# [13] = compound: CC(C)C[C@@H](C=O)NC(=O)[C@H](CC(C)C)NC(=O)[C@H](CC(C)C)NC(=O)OCc1ccccc1
# In short: as §1
# pinometostat = compound: CC(C)N(C[C@H]1O[C@@H](n2cnc3c(N)ncnc32)[C@H](O)[C@@H]1O)[C@H]1C[C@@H](CCc2nc3cc(C(C)(C)C)ccc3[nH]2)C1 [pinometostat]
# In short: as §1
# [14] = compound: CC1=C(C(CC(=O)N1)C2=CC=C(C=C2)C(F)(F)F)C(=O)NC3=C(C=C4C(=C3)C=NN4)F
# In short: as §1
# [15] = compound: CC1=C(C2=C(C=C1)C(=O)C3=CC=CC=C3N2CCCN)C
# In short: as §1
# Sequence of UniProt O95602 (O95602 whole entry, looked up): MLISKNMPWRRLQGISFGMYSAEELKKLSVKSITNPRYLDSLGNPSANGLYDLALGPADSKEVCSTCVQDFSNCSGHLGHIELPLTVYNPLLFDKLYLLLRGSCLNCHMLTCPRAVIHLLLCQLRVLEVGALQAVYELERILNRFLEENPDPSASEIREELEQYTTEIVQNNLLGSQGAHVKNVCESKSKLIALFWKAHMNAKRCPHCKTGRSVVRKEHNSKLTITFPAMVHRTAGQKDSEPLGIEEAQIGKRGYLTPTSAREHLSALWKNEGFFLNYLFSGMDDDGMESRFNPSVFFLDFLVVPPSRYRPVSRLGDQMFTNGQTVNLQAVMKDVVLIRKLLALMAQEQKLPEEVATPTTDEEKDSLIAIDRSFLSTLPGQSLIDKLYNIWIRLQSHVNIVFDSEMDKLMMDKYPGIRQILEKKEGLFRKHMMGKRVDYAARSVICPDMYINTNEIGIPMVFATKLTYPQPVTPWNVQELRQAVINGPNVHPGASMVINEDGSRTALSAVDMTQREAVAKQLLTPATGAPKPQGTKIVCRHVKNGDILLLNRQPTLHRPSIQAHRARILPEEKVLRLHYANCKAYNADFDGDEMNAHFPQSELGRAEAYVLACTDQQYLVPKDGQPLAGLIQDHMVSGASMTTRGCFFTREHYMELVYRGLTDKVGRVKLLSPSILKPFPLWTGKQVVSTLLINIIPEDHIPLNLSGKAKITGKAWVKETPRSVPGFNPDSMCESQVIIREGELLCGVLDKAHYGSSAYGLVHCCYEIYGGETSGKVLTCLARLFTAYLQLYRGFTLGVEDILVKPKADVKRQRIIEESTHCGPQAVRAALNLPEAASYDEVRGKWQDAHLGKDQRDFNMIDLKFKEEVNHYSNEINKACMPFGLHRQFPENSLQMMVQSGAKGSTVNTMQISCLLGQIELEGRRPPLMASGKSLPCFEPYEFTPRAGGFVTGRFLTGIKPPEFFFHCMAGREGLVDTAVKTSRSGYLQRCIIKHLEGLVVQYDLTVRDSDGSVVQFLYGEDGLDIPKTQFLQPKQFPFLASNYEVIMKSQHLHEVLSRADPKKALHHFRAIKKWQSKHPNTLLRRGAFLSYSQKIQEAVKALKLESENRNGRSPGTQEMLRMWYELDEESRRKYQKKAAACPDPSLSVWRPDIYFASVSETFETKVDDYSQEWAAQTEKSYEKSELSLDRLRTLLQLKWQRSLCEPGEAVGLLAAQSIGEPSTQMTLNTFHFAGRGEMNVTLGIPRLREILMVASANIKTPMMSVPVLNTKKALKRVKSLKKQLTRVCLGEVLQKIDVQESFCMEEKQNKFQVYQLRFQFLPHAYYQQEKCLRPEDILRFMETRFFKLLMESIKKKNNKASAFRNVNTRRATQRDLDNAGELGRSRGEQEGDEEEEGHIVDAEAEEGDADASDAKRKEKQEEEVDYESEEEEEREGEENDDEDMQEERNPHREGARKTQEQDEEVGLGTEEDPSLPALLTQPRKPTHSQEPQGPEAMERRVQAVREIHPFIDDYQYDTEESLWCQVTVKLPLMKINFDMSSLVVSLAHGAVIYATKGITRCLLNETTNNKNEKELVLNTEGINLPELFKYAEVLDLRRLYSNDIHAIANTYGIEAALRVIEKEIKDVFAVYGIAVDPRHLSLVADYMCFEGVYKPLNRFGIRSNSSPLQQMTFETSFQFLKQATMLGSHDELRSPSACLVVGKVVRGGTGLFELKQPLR
# Sequence of UniProt Q9Y2I7 (Q9Y2I7 whole entry, looked up): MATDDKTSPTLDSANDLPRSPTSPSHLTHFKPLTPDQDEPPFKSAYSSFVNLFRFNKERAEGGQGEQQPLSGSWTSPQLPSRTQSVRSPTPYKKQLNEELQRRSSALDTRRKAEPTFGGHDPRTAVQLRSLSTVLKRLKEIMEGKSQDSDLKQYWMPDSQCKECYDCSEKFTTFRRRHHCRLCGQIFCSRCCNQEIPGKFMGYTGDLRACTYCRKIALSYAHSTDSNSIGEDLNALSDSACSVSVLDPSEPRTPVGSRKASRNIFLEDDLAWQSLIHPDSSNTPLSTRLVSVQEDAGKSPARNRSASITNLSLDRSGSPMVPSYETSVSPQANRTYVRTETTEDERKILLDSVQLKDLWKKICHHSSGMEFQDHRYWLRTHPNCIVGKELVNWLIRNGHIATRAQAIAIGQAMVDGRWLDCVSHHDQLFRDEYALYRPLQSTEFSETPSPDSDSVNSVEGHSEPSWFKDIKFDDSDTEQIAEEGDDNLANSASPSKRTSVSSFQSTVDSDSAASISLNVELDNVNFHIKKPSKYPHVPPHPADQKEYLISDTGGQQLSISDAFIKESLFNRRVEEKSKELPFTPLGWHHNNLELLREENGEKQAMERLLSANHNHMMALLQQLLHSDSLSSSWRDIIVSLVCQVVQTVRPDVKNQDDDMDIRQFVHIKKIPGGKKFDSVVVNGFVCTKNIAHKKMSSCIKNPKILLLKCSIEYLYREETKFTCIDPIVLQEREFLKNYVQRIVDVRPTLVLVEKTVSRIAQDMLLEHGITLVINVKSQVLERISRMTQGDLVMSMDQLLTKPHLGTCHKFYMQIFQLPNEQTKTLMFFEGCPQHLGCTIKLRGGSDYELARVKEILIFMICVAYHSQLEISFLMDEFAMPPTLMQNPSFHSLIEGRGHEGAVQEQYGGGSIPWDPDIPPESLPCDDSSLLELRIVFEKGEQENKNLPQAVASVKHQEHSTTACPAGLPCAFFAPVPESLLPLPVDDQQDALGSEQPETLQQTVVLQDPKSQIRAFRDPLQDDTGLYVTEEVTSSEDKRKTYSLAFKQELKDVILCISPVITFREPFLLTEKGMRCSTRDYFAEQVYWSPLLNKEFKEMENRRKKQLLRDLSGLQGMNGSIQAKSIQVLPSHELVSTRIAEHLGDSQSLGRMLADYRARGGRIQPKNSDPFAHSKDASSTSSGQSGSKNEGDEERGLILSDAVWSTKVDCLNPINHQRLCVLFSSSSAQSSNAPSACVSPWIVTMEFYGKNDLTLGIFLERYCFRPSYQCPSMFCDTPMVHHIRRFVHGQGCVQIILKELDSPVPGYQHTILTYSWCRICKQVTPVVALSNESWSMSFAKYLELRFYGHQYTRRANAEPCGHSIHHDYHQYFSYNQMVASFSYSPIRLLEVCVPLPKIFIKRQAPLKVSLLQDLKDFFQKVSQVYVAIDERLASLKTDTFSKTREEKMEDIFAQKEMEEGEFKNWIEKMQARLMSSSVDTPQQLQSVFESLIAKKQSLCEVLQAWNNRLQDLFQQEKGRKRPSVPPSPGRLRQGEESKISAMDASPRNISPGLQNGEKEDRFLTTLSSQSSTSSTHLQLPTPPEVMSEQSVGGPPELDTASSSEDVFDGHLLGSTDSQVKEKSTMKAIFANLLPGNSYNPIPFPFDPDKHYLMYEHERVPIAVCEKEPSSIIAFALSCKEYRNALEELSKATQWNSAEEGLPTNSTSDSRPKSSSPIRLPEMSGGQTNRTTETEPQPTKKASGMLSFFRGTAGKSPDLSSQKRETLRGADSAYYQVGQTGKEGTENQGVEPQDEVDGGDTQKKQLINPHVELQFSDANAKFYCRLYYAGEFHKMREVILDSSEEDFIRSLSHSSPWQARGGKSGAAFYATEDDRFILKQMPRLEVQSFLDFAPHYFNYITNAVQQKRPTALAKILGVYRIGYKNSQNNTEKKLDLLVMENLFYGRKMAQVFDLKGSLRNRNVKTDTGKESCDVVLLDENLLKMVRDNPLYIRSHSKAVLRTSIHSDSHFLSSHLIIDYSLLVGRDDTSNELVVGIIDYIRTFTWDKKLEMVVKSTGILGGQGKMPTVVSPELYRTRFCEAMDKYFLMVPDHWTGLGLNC
# Sequence of UniProt Q15365 (Q15365 whole entry, looked up): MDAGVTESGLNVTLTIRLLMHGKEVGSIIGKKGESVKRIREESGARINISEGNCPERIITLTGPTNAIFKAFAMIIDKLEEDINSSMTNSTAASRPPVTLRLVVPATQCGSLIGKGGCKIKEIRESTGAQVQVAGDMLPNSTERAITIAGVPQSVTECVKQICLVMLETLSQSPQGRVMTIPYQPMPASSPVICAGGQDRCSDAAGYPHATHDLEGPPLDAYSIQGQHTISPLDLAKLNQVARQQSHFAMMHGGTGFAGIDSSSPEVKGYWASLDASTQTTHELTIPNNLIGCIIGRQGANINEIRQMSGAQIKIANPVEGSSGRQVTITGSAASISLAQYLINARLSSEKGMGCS
# Sequence of UniProt O95997 (O95997 whole entry, looked up): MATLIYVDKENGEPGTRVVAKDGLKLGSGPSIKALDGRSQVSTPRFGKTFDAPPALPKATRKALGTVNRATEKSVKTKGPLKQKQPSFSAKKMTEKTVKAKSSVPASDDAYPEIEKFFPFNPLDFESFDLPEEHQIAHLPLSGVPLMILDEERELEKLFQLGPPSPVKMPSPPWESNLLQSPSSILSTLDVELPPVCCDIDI
# Sequence of UniProt Q04759 (Q04759 whole entry, looked up): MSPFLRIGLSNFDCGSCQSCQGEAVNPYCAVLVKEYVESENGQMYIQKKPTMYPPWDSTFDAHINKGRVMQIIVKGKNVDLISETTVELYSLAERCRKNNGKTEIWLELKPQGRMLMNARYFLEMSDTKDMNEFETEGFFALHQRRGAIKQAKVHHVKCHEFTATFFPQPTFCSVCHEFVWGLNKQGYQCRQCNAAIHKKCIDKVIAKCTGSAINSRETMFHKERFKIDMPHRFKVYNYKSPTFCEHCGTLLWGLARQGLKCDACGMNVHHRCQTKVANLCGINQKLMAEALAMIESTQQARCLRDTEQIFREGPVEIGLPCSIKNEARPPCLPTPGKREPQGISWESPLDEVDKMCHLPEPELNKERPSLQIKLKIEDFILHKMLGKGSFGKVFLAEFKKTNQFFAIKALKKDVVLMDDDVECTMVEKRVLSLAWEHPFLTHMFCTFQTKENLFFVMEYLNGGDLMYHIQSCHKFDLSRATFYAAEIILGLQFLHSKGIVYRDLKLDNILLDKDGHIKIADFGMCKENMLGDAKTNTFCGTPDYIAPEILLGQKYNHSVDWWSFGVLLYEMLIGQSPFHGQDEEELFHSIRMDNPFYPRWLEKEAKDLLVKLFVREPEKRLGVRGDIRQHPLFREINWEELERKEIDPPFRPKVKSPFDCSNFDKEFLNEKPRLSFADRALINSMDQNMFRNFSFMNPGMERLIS
Target,log2 fold change (erlotinib),log2 fold change [1],log2 fold change [2],log2 fold change [3],log2 fold change [4],log2 fold change [5],log2 fold change [6],log2 fold change [7],log2 fold change [8],log2 fold change [9],log2 fold change (IRAK-1-4 Inhibitor I),log2 fold change (ibrutinib),log2 fold change [10],log2 fold change (ralimetinib),log2 fold change [11],log2 fold change [12],log2 fold change [13],log2 fold change (pinometostat),log2 fold change [14],log2 fold change [15]
PIKFYVE (UniProt Q9Y2I7),-0.174,0.111,0.082,0.082,-0.007,0.075,0.04,-0.014,0.037,-0.108,-0.032,-0.097,-0.07,-0.002,-0.145,-0.256,0.063,0.006,0.034,0.012
POLR1A (UniProt O95602),-0.055,-0.236,0.031,0.058,0.04,0.005,0.079,-0.096,0,0.125,0.06,0.06,0.022,0.153,-0.022,-0.091,0.005,0.07,0.052,-0.14
PIP4K2A (UniProt P48426),0.172,0.028,0.075,-0.058,-0.065,0.287,0.108,0.076,0.162,-0.013,0.115,-0.03,0.749 (active),-0.068,-0.108,0.074,0.018,-0.067,-0.118,-0.02
PDCD4 (UniProt Q53EL6),0.107,-0.041,0.14,-0.051,0.16,0.145,0.072,0.108,0.024,0.027,-0.043,-0.05,0.271,-0.042,-0.091,-0.194,-0.015,-0.046,-0.123,-0.17
PEX7 (UniProt O00628),0.021,0.034,0.034,0.276 (active),0.08,-0.117,0.039,-0.041,-0.031,0.063,0.03,-0.092,-0.106,-0.064,-0.057,-0.006,0.003,-0.034,0.025,0.033
PCBP1 (UniProt Q15365),-0.009,0.092,0.062,-0.031,0.011,-0.002,0.057,0.031,-0.034,0.002,0,-0.017,-0.005,0.058,-0.058,-0.118,-0.006,-0.003,0.023,0.039
PTGFRN (UniProt Q9P2B2),0.019,-0.006,0.021,0,-0.034,0.01,0.015,-0.053,-0.027,0.11,0.009,0.06,-0.111,-0.029,-0.026,0.222 (active),0.07,0.002,0.006,0.028
PEF1 (UniProt Q9UBV8),-0.053,0.108,0.079,-0.029,0.134,-0.064,0.109,0.035,-0.008,-0.069,0.003,-0.002,-0.03,-0.057,-0.092,-0.094,-0.085,-0.041,-0.014,0.085
PPP2R5A (UniProt Q15172),0.011,0.098,0.009,-0.022,0.018,0.055,0.078,0.017,0,-0.015,0.005,-0.024,0.004,0.066,-0.16,-0.193,0.023,0.025,0.02,0.071
PMM1 (UniProt Q92871),-0.021,-0.041,0.004,0.065,0.1,0.002,-0.007,-0.049,0.001,0.036,-0.06,0.039,-0.011,-0.024,0.014,0.187,0.019,-0.037,0.02,0.049
PTTG1 (UniProt O95997),-0.024,0.094,-0.024,0.029,-0.043,-0.005,-0.205,-0.045,-0.024,-0.093,-0.026,-0.017,0.057,-0.069,-0.03,-0.002,0.393 (active),0.036,0.055,-0.084
PPP4R3B (UniProt Q5MIZ7),0.022,0.023,0.013,-0.023,0.083,0.028,-0.023,-0.019,-0.003,-0.027,0.027,-0.024,-0.018,-0.014,0.095,-0.069,-0.023,-0.021,0.034,-0.069
PBK (UniProt Q96KB5),0.103,0.117,-0.054,-0.037,0.083,0.028,0.067,0.016,-0.052,-0.105,-0.142,-0.059,0,0.111,-0.144,-0.286,0.06,0.071,-0.011,-0.08
PRG4 (UniProt Q92954),0.002,-0.109,0.011,-0.085,0.15,0.024,-0.139,-0.171,-0.143,0.031,-0.072,-0.005,0,0.011,0.059,0.29,0.054,-0.068,0.039,-0.127
PRKCQ (UniProt Q04759),0.036,0.047,0.024,0.03,0.093,0.012,0.012,-0.008,-0.007,-0.061,0.004,-0.026,-2.02 (active),-0.02,-0.037,-0.103,-0.011,0.028,0.024,0.018
